About 2,000 (36%) of roughly 5,500 compounds were called active. Another 18% or so got no clear call; they are omitted. Rule as the data show it: active = normalized growth mostly below about 0.91 (no sharp cut-off); inconclusive = no clear call, values can overlap the other calls; inactive = mostly above about 0.92. Some of the results follow.
Assay: chemical genetic growth profiling, strain panel (AID 1159580);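 also: tested at 20 µM; growth read once vehicle control cultures reached saturation at 30 °C; 1 = growth at the plate median or of vehicle wells; lower values mean less growth of the strain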
Settings: growth OD
[1] = S. cerevisiae deletion strains, locus YDL101C, strain DUN1, active compounds read low
[2] = S. cerevisiae deletion strains, locus YHR030C, strain SLT2, active compounds read low
[3] = S. cerevisiae deletion strains, locus YAL013W, strain DEP1, active compounds read low
[4] = S. cerevisiae deletion strains, locus YBR229C, strain ROT2, active compounds read low
[5] = S. cerevisiae deletion strains, locus YDR150W, strain NUM1, active compounds read low
[6] = S. cerevisiae deletion strains, locus YEL061C, strain CIN8, active compounds read low
[7] = S. cerevisiae deletion strains, locus YGR078C, strain PAC10, active compounds read low
[8] = S. cerevisiae deletion strains, locus YHR087W, strain rtc3, active compounds read low
[9] = S. cerevisiae deletion strains, locus YJR043C, strain POL32, active compounds read low
[10] = S. cerevisiae deletion strains, locus YJR075W, strain HOC1, active compounds read low
[11] = S. cerevisiae deletion strains, locus YLR039C, strain RIC1, active compounds read low
[12] = S. cerevisiae deletion strains, locus YLR058C, strain SHM2 (second series), active compounds read low
[13] = S. cerevisiae deletion strains, locus YLR085C, strain ARP6, active compounds read low
[14] = S. cerevisiae deletion strains, locus YLR262C, strain YPT6, active compounds read low
[15] = S. cerevisiae deletion strains, locus YML094W, strain GIM5, active compounds read low
[16] = S. cerevisiae deletion strains, locus YMR219W, strain ESC1, active compounds read low
[17] = S. cerevisiae deletion strains, locus YMR263W, strain SAP30, active compounds read low
[18] = S. cerevisiae deletion strains, locus YNL153C, strain GIM3, active compounds read low
[19] = S. cerevisiae deletion strains, locus YNL298W, strain CLA4 (second series), active compounds read low
[20] = S. cerevisiae deletion strains, locus YNL322C, strain KRE1, active compounds read low
[21] = S. cerevisiae deletion strains, locus YNR030W, strain Alg12, active compounds read low
[22] = S. cerevisiae deletion strains, locus YPL055C, strain LGE1, active compounds read low
[23] = S. cerevisiae deletion strains, locus YPL241C, strain CIN2, active compounds read low
[24] = S. cerevisiae deletion strains, locus YPR135W, strain CTF4, active compounds read low
[25] = S. cerevisiae strains, strain wild type, active compounds read low
[26] = S. cerevisiae deletion strains, locus YMR307W, strain GAS1, active compounds read low

Measured: normalized growth

CC(C)(C)C1=C(C#N)C(c2c(Cl)cccc2Cl)C(C#N)=C(N)O1 (stereo not given)
inactive: S. cerevisiae deletion strains, locus YAR019C, strain CDC15, active compounds read low 0.987 | S. cerevisiae deletion strains, locus YBL105C, strain PKC1, active compounds read low 0.99 | S. cerevisiae deletion strains, locus YBR135W, strain CKS1, active compounds read low 0.992 | S. cerevisiae deletion strains, locus YBR136W, strain MEC1, active compounds read low 0.989 | S. cerevisiae deletion strains, locus YBR160W, strain CDC28, active compounds read low 0.996 | S. cerevisiae deletion strains, locus YDL017W, strain CDC7, active compounds read low 0.99 | S. cerevisiae deletion strains, locus YDL028C, strain MPS1, active compounds read low 0.997 | [1] 0.979 | S. cerevisiae deletion strains, locus YDL108W, strain KIN28, active compounds read low 0.992 | S. cerevisiae deletion strains, locus YDL132W, strain cdc53, active compounds read low 0.978 | S. cerevisiae deletion strains, locus YDL214C, strain PRR2, active compounds read low 0.987 | S. cerevisiae deletion strains, locus YDR052C, strain DBF4, active compounds read low 0.997 | S. cerevisiae deletion strains, locus YDR054C, strain cdc34, active compounds read low 0.976 | S. cerevisiae deletion strains, locus YDR226W, strain ADK1, active compounds read low 0.979 | S. cerevisiae deletion strains, locus YDR477W, strain SNF1, active compounds read low 0.995 | S. cerevisiae deletion strains, locus YER123W, strain YCK3, active compounds read low 0.996 | S. cerevisiae deletion strains, locus YER133W, strain GLC7, active compounds read low 0.984 | S. cerevisiae deletion strains, locus YFL009W, strain cdc4, active compounds read low 0.98 | S. cerevisiae deletion strains, locus YFL029C, strain CAK1, active compounds read low 0.983 | S. cerevisiae deletion strains, locus YFR003C, strain YPI1, active compounds read low 0.992 | S. cerevisiae deletion strains, locus YFR019W, strain FAB1, active compounds read low 1 | S. cerevisiae deletion strains, locus YFR028C, strain CDC14, active compounds read low 0.978 | S. cerevisiae deletion strains, locus YGR040W, strain KSS1, active compounds read low 0.991 | S. cerevisiae deletion strains, locus YGR052W, strain FMP48, active compounds read low 1.01 | S. cerevisiae deletion strains, locus YGR092W, strain DBF2, active compounds read low 0.98 | [2] 0.983 | S. cerevisiae deletion strains, locus YHR079C, strain IRE1, active compounds read low 0.891 | S. cerevisiae deletion strains, locus YHR082C, strain KSP1, active compounds read low 1.09 | S. cerevisiae deletion strains, locus YHR205W, strain SCH9, active compounds read low 0.913 | S. cerevisiae deletion strains, locus YIL147C, strain SLN1, active compounds read low 0.993 | S. cerevisiae deletion strains, locus YJL095W, strain BCK1, active compounds read low 0.894 | S. cerevisiae deletion strains, locus YJL128C, strain PBS2, active compounds read low 0.925 | S. cerevisiae deletion strains, locus YJL157C, strain FAR1, active compounds read low 1.01 | S. cerevisiae deletion strains, locus YJR016C, strain ILV3, active compounds read low 0.984 | S. cerevisiae deletion strains, locus YJR066W, strain TOR1 (second series), active compounds read low 0.983 | S. cerevisiae deletion strains, locus YJR066W, strain TOR1, active compounds read low 1.1 | S. cerevisiae deletion strains, locus YKL048C, strain ELM1, active compounds read low 0.922 | S. cerevisiae deletion strains, locus YKL067W, strain YNK1, active compounds read low 0.988 | S. cerevisiae deletion strains, locus YKL101W, strain HSL1, active compounds read low 0.961 | S. cerevisiae deletion strains, locus YKL193C, strain SDS22, active compounds read low 0.989 | S. cerevisiae deletion strains, locus YKL203C, strain TOR2, active compounds read low 1.07 | S. cerevisiae deletion strains, locus YLR113W, strain HOG1, active compounds read low 0.885 | S. cerevisiae deletion strains, locus YLR133W, strain CKI1, active compounds read low 1.02 | S. cerevisiae deletion strains, locus YLR403W, strain SFP1, active compounds read low 0.944 | S. cerevisiae deletion strains, locus YML070W, strain DAK1, active compounds read low 0.992 | S. cerevisiae deletion strains, locus YMR001C, strain CDC5, active compounds read low 0.995 | S. cerevisiae deletion strains, locus YMR205C, strain PFK2 (second series), active compounds read low 0.993 | S. cerevisiae deletion strains, locus YMR277W, strain FCP1, active compounds read low 0.997 | S. cerevisiae deletion strains, locus YNL006W, strain LST8, active compounds read low 0.975 | S. cerevisiae deletion strains, locus YNL020C, strain ARK1, active compounds read low 1 | S. cerevisiae deletion strains, locus YNL161W, strain CBK1, active compounds read low 0.982 | S. cerevisiae deletion strains, locus YNL183C, strain NPR1, active compounds read low 1.06 | S. cerevisiae deletion strains, locus YNL207W, strain RIO2, active compounds read low 0.986 | S. cerevisiae deletion strains, locus YNL222W, strain SSU72, active compounds read low 0.989 | S. cerevisiae deletion strains, locus YNL307C, strain MCK1 (second series), active compounds read low 1 | S. cerevisiae deletion strains, locus YOL078W, strain AVO1, active compounds read low 0.994 | S. cerevisiae deletion strains, locus YOL136C, strain PFK27, active compounds read low 1 | S. cerevisiae deletion strains, locus YOR061W, strain CKA2, active compounds read low 1.01 | S. cerevisiae deletion strains, locus YOR119C, strain RIO1, active compounds read low 1.04 | S. cerevisiae deletion strains, locus YOR231W, strain MKK1, active compounds read low 1.02 | S. cerevisiae deletion strains, locus YOR329C, strain SCD5, active compounds read low 0.993 | S. cerevisiae deletion strains, locus YPL031C, strain PHO85, active compounds read low 0.992 | S. cerevisiae deletion strains, locus YPL153C, strain RAD53, active compounds read low 1 | S. cerevisiae deletion strains, locus YPL204W, strain HRR25, active compounds read low 1 | S. cerevisiae deletion strains, locus YPL209C, strain IPL1, active compounds read low 0.993 | S. cerevisiae deletion strains, locus YPL256C, strain CLN2, active compounds read low 0.94 | S. cerevisiae deletion strains, locus YPR025C, strain CCL1, active compounds read low 0.992 | S. cerevisiae deletion strains, locus YPR106W, strain ISR1, active compounds read low 0.981 | S. cerevisiae deletion strains, locus YPR111W, strain DBF20, active compounds read low 0.966 | S. cerevisiae deletion strains, strain NNK1, active compounds read low 0.963 | S. cerevisiae deletion strains, strain TSCII, active compounds read low 0.991

O=C1NC2(CCN(Cc3ccccc3)CC2)Oc2ccccc21
inactive: [3] 0.999 | [4] 0.993 | [1] 0.949 | [5] 0.993 | [6] 1.02 | [7] 0.98 | S. cerevisiae deletion strains, locus YGR229C, strain SMI1, active compounds read low 0.995 | [2] 1.04 | [8] 0.968 | [9] 1 | [10] 0.985 | S. cerevisiae deletion strains, locus YKL190W, strain CNB1, active compounds read low 0.988 | [11] 0.984 | [12] 0.972 | [13] 1.14 | [14] 0.992 | [15] 1 | [16] 0.995 | [17] 1.03 | [18] 0.997 | [19] 0.955 | [20] 0.997 | [21] 0.975 | S. cerevisiae deletion strains, locus YOL006C, strain TOP1, active compounds read low 0.918 | [22] 0.997 | [23] 1.1 | [24] 0.834 | [25] 0.983

CC(C)(C)NC(=S)NC1CCN(Cc2ccccc2)CC1
inactive: [3] 1.06 | [4] 0.997 | S. cerevisiae deletion strains, locus YCL061C, strain MRC1, active compounds read low 1.03 | [1] 1.01 | S. cerevisiae deletion strains, locus YDL134C, strain PPH21, active compounds read low 0.994 | [5] 0.969 | [6] 1.02 | [7] 1.01 | [2] 1.06 | [8] 0.986 | [9] 0.995 | [10] 0.994 | [11] 0.994 | [12] 0.983 | [13] 1.03 | [14] 0.985 | [15] 1.02 | [16] 1.01 | [17] 0.992 | [26] 0.987 | [18] 1.01 | [19] 1.01 | [20] 0.995 | [21] 1.03 | [22] 0.986 | [23] 1 | [24] 1.16 | [25] 0.981

c1ccc(CN2CCC3(CCCc4ccccc43)CC2)cc1
active: S. cerevisiae deletion strains, locus YCL061C, strain MRC1 (second series), active compounds read low 0.938 | S. cerevisiae deletion strains, locus YDR363W, strain ESC2, active compounds read low 0.805 | [22] 0.854
inactive: S. cerevisiae deletion strains, locus YAL040C, strain CLN3, active compounds read low 1.02 | S. cerevisiae deletion strains, locus YER002W, strain NOP16, active compounds read low 0.975 | [7] 0.976 | [26] 1 | [18] 0.817 | S. cerevisiae deletion strains, locus YNL175C, strain NOP13, active compounds read low 0.993 | S. cerevisiae deletion strains, locus YNL197C, strain WHI3, active compounds read low 0.983 | S. cerevisiae deletion strains, locus YNL224C, strain SQS1, active compounds read low 1.01 | S. cerevisiae deletion strains, locus YOR083W, strain WHI5 (second series), active compounds read low 0.874 | [23] 0.955
